Sampled rows, rich in hits. Any-hit rate of the full collection: about 4.6%.
PfHsp90 yeast 2: reduces growth (ATP signal) of yeast expressing P. falciparum Hsp90; S. cerevisiae expressing PfHsp90, BacTiter-Glo ATP, 48 h; yeast lacking PDR1 and PDR3 efflux regulators; inhibition, % at 9.4 µM; hit rate 0.32% among 310,000;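 active = every replicate shows inhibition above about 80%, whatever the replicate mean, limit read from the data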;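 also: 0% = DMSO neutral controls and 100% = 20 µM radicicol positive controls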
tim23-1 inh: inhibits growth of tim23-1 mutant yeast; S. cerevisiae tim23-1 growth, BacTiter-Glo luminescence, 24 h; inhibition, % at 20 µM; hit rate 1.3% among 330,000; AID 463212;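 active = growth inhibition of the mutant yeast at or above 50%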;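 also: temperature-sensitive mutant grown at 25 °C; plate controls were DMSO-treated mutant yeast for no effect and medium wells lacking yeast for full effect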
tim10-1 inh: tim10-1 yeast growth inhibition. S. cerevisiae tim10-1 ts strain growth, BacTiter-Glo, 24 h. inhibition, % at 20 µM. hit rate 2.2% among 330,000. AID 463190;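 active = inhibition of at least 40%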;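 also: mutant grown at 25 °C; 0% = DMSO wells with yeast and 100% = wells holding no yeast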
TIM10 inh: growth inhibitors of TIM10 yeast strain. hit rate 1.4% among 330,000. inhibition, % at 10 µM. S. cerevisiae TIM10 strain growth, BacTiter-Glo luminescence, 24 h;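 active = inhibition of 40% or more at the single tested concentration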;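 also: wild-type TIM10 isogenic control strain grown at permissive 25 °C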
SKKanGAS inh: SKKanGAS growth inhibition. hit rate 1.3% among 300,000. S. pyogenes SKKanGAS, kanamycin growth, BacTiter-Glo, 6 h. AID 1662. inhibition, % at 7.5 µM;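 active = mean replicate score, as percent of positive control median, at least 50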;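 also: strain carries kanamycin resistance gene driven by streptokinase promoter and grows in 40 µg/ml kanamycin; loss of luminescence reflects streptokinase promoter inhibition or plain growth inhibition; 0% = median of DMSO wells and 100% = positive control at its reference dose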
NLRP3 yeast inh: blocks the NALP3 inflammasome reconstituted in yeast. inhibition, % at 10 µM. AID 2825. hit rate 0.39% among 330,000. Yeast reconstituted NLRP3/ASC/caspase-1, beta-gal luminescence, 24 h;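 active = inhibition of 50% or more; inactive = inhibition below 50%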;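 also: plate controls were induced DMSO wells for no effect and uninduced yeast grown without galactose for full effect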
tim23-1 conf: confirmation of tim23-1 mutant yeast growth inhibitors; S. cerevisiae tim23-1 growth, BacTiter-Glo luminescence, 24 h; AID 463218; shares compounds with tim23-1 inh; inhibition, % at 20 µM; hit rate 83% among 4,400;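 active = inhibition above about 39% in either of two replicate wells at 20 µM, limit read from the data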;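 also: temperature-sensitive tim23-1 mutant grown at 25 °C; 0% = DMSO wells with yeast and 100% = medium wells without yeast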
* = called active by the depositor; · = no result given.

SMILES | PfHsp90 yeast 2 | tim23-1 inh | tim10-1 inh | TIM10 inh | SKKanGAS inh | NLRP3 yeast inh | tim23-1 conf
COc1ccc(OC)c(C(=O)Cn2c3[n+](c4ccc(C(F)(F)F)cc42)CCCCC3)c1 | · | 2 | 7 | 12 | 7 | 1 | ·
C=C(C)CNC(=S)NNC(=O)CCn1c2cc(Cl)ccc2c2ccc(Cl)cc21 | -34 | 9 | 20 | 3 | 31 | 20 | ·
O=C1OC(/C=C/c2ccc(Cl)cc2)=NC/1=C/c1ccco1 | 18 | 60* | 34 | 24 | 1 | 1 | 42*
Cc1ccc(-c2nn(-c3ccccc3)cc2/C=C/C(=O)Nc2nccs2)cc1 | -3 | -2 | 12 | 14 | 4 | 13 | ·
C(=C\c1ccccc1)/CSc1nnc(-c2cnccn2)n1Cc1ccco1 | -20 | 29 | 3 | 8 | 5 | 9 | ·
Cc1ccc(C2=Nc3ccccc3N=C(C(Cl)Cl)C2)cc1 | 35 | 52* | -3 | 34 | 22 | 19 | 49*
CC1=CC(=NOC(=O)/C=C/c2ccccc2)C=C(C)C1=O | · | 70* | 37 | 29 | 8 | -10 | 53*
COc1cc(NC(=S)NC(=O)CCc2ccccc2)cc(OC)c1 | 2 | 51* | 25 | 39 | 41 | 20 | 41*
CCn1c(/C=C\c2ccccc2C)nc2ccccc2c1=O | -16 | 19 | 26 | 21 | -16 | 8 | ·
CCOC(=O)C1=C(C)N(C)C(=S)N(C)C1c1ccc(OC)cc1 (stereo not given) | · | 23 | 32 | 13 | 0 | -4 | ·
CC(C)(C)OC(=O)N1CCC[C@H]1c1nnc(SCC(=O)Nc2ccc(Br)cc2)o1 | -10 | 23 | 15 | 18 | 1 | 11 | ·
CC1(C)C2CCC1(CS(=O)(=O)NCc1ccc(C(F)(F)F)cc1)C(=O)C2 (stereo not given) | -1 | 18 | 11 | 7 | 0 | 12 | ·
C(=C\c1ccccc1)/C=N/Nc1nc2ccccc2[nH]1 | 5 | 51* | 15 | 19 | 17 | 18 | 48*
CCOC(=O)NC(=O)c1cn(Nc2ccccc2C(F)(F)F)c(=O)[nH]c1=O | -34 | -13 | 7 | 14 | 5 | -1 | ·
Oc1ccc(/C=C/c2ccc3cccc(O)c3n2)cc1Br | 108* | 53* | 30 | 14 | 89* | 19 | 71*
Cc1ccc(C(=O)NC(=S)NCc2ccccc2)cc1 | 5 | 52* | 22 | -11 | -1 | 29 | 42*
Cn1c(N2CCN(S(=O)(=O)c3ccc(F)cc3)CC2)nc2ccccc21 | 19 | -2 | -2 | -13 | -3 | 3 | ·
CCOC(=O)C(=CNNc1ccccc1)C(=O)OCC | -30 | 52* | 40 | 20 | -2 | 19 | 79*
COc1cccc(Nc2nc(-c3sc(C)nc3C)cs2)c1 | -81 | 55* | 15 | 30 | -12 | 25 | 46*
O=C(C1=C(O)C(=O)N(c2ncccn2)C1c1ccc(Cl)c(Cl)c1)c1ccco1 (stereo not given) | 0 | 58* | 14 | 20 | 37 | 5 | 41*
COc1ccc(C2CC(c3ccc(Br)cc3)=NN2C(=O)CSC2=NN3CCCC(=O)N=C3S2)cc1 (stereo not given) | -11 | 37 | 36 | 30 | -4 | 10 | ·
Cc1nn(-c2ccc(Cl)c(Cl)c2Cl)c(=O)c2ccccc12 | · | 54* | 40 | 8 | 8 | 40 | 46*
Cc1cc(NC2CCCC2)n2nc(C)c(-c3ccccc3)c2n1 | 11 | 51* | 28 | 35 | 0 | -3 | 43*
COc1cccc(Nc2nc3ccc(OC)cc3s2)c1 | -47 | 61* | 18 | 37 | 7 | 26 | 57*
CCOC(=O)C1=CN(Cc2cccc(F)c2)S(=O)(=O)N(C)C1c1cccc(OC)c1 (stereo not given) | -6 | 52* | 22 | 6 | · | · | 32
SMILES | PfHsp90 yeast 2 | tim23-1 inh | tim10-1 inh | TIM10 inh | SKKanGAS inh | NLRP3 yeast inh | tim23-1 conf
O=C(CNc1cccc(S(=O)(=O)N2CCCC2)c1)Nc1ccc(C(F)(F)F)cc1 | · | 8 | 7 | 11 | -1 | 4 | ·
CCC(C)NCCOc1ccccc1C (stereo not given) | -14 | -1 | -2 | -8 | -1 | -8 | ·
O=C(Oc1ccccc1/C=C\C(=O)c1cc2ccccc2o1)c1cccc(F)c1 | 4 | 52* | 30 | 33 | -61 | 28 | 58*
CCOc1ccccc1NC(=O)c1c(NC(=O)CCC(=O)O)sc2c1CCCCC2 | -6 | 28 | 32 | 22 | · | 3 | ·
O=C(O)c1ccc2c(=O)n3c(nc2c1)/C(=C/c1ccccc1OC(F)F)CC3 | -17 | 12 | 22 | 25 | 8 | 19 | ·
CC(NC(=O)c1ccncc1)c1ccc(Br)cc1 (stereo not given) | 8 | 17 | -12 | 1 | 3 | 10 | ·
O=C(NC(=S)NC(=O)c1ccccc1F)c1ccccc1F | 2 | 54* | 5 | 25 | 9 | 11 | 48*
CCOC(=O)C1(CCCc2ccccc2)CCN(C(=O)C2CCCN(C(N)=O)C2)CC1 (stereo not given) | 8 | 16 | 12 | 16 | 0 | 8 | ·
COC(=O)c1[nH]nc(-c2ccccc2)c1-c1ccccc1 | 5 | 12 | 20 | 26 | 1 | 7 | ·
Brc1ccc(-c2csc(Nc3nc(-c4ccc(Br)cc4)cs3)n2)cc1 | -8 | 53* | 13 | 8 | 27 | 6 | 12
CC(C)(C)c1ccc(OCC(=O)NCc2ccco2)c(Br)c1 | -24 | 56* | 34 | 34 | 7 | 27 | 62*
CNc1nc(Nc2ccccc2)nc(OCC(F)(F)F)n1 | 14 | -21 | 7 | 15 | -1 | 9 | ·
O=C(Nc1ccc(NC(=S)NC(=O)c2ccccc2F)cc1)c1cccs1 | 12 | 51* | 25 | 4 | 16 | 17 | 50*
COc1ccc(N2CCN(c3ccc(C(=O)O)cc3[N+](=O)[O-])CC2)cc1 | -11 | -13 | 15 | 5 | 4 | 2 | ·
O=C(Nc1oc2ccc(Cl)cc2c(=O)c1-c1ccc(F)cc1)c1ccco1 | 11 | 53* | 29 | 18 | -2 | 3 | 46*
CC(C)CC(NC(=O)OC(C)(C)C)c1cn([C@@H](Cc2ccc(O)cc2)C(=O)N2CCN(C(=O)OC(C)(C)C)CC2)nn1 (stereo not given in full) | -12 | -8 | 2 | -3 | 0 | 1 | ·
CC(OC(=O)CCCN=C1NS(=O)(=O)c2ccccc21)C(=O)Nc1ccc(F)cc1Cl (stereo not given) | -58 | 2 | -15 | -6 | -1 | -14 | ·
S=c1nc(C23CC4CC(CC(C4)C2)C3)[nH][nH]1 | 7 | 11 | 13 | 6 | 1 | 5 | ·
O=C(Cc1ccccc1)NN=Cc1ccccc1 | -25 | · | · | · | · | · | ·
